“And” between values parts separate entries of the source, which are not always exact repeats. Identical values can stand only once. The source made the active and inactive calls.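 How the source made its calls, unless noted: active means inhibition at or above 50% relative to wild type and mutant plate controls; inactive means inhibition below 50%.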
Tests used:
[1] = inhibitors of TNFa-induced NFkB p65 translocation, primary screen, imaging, HUVEC, MLSMR starter and 10KST1 sets (AID 438;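 active means inhibition above 20% together with a positive visual image hit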;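 further: compound added about 3h40 before a 20 min TNFalpha stimulation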;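 on inhibition: signal is the nuclear over cytoplasmic p65 intensity ratio per well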); conditions: HUVEC TNFa-induced p65 nuclear translocation; cell count: measured here: nuclei count (cytotoxicity indicator), at 2.08 µM; inhibition: at 2 µM, stronger effect = higher value, 0% TNFa-plus-vehicle, 100% no-TNFa wells
[2] = inhibitors of mutant huntingtin aggregation, primary screen, imaging, exon1htt(103Q)mCFP cells, high-content imaging (AID 483;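 active means visual image review flags a hit and inhibition of aggregation exceeds 20%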;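 further: compound exposure lasted 3 days before fixation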;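 on nuclei count: percent of the per-plate median nuclei count of sample wells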); conditions: exon1htt(103Q)mCFP cell line, aggregate imaging, at 2 µM; inhibition of aggregation: stronger effect = higher value; nuclei count: measured here: cell count, toxicity
[3] = inhibitors of E-selectin induction by TNFa, primary screen, imaging, HUVEC, immunofluorescence, MLSMR starter and 10KST1 sets (AID 487;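 active means visually confirmed hit in the image check and inhibition above 20%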;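 on inhibition: signal is fraction of cell area covered by stained E-selectin grains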;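 on nuclei count: 100% = median nuclei count of all wells on the same plate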); conditions: HUVEC TNFalpha-induced E-selectin immunofluorescence imaging, at 2 µM; inhibition: stronger effect = higher value; nuclei count: measured here: cell number, toxicity
[4] = DUSP6 inhibitors restoring Erk phosphorylation by chemical complementation, primary imaging in DUSP6-transfected HeLa (AID 609;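 active means compounds giving at least 50% inhibition in the cell-based MKP-3 phosphatase rescue imaging test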;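 on inhibition: phospho-Erk level distribution per well compared with pooled transfected vehicle control wells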); conditions: HeLa MKP-3 transfected, phospho-Erk imaging KS statistic, at 10 µM, cells stimulated with TPA for 15 min
[5] = target: Dual specificity protein phosphatase 6 (Homo sapiens) (UniProt Q16828); assay: as above; conditions: HeLa MKP-3 transfected, phospho-Erk imaging KS statistic; at 10 µM; stronger effect = higher value; cells stimulated with TPA for 15 min
Chain of Dual specificity protein phosphatase 6 (Homo sapiens) (Q16828 whole entry, looked up): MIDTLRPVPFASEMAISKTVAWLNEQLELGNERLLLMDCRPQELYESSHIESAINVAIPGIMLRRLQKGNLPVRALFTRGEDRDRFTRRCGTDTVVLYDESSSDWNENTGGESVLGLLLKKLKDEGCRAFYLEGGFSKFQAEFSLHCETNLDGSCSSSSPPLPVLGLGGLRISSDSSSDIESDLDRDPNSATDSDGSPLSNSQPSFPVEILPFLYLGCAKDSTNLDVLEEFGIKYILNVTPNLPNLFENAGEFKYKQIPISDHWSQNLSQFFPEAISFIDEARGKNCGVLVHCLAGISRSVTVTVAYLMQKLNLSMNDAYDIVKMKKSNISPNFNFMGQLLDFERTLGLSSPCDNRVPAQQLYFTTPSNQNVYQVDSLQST

[6] = target: Voltage-gated potassium channel subunit beta-2 (Rattus norvegicus) (UniProt P62483); assay: KvBeta enzyme negative modulators, primary screen, biochemical, NADPH fluorescence (AID 622;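 active means fluorescence slope higher than the sample average by over 3 SD, cut at about -0.22 in these data, passing the limit was not always enough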;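 further: slope of raw intensity against log time taken from 70 to 1610 s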); conditions: recombinant KvBeta, 4-cyanobenzaldehyde reduction, at 10 µM, stronger effect = higher value
Chain of Voltage-gated potassium channel subunit beta-2 (Rattus norvegicus) (P62483 whole entry, looked up): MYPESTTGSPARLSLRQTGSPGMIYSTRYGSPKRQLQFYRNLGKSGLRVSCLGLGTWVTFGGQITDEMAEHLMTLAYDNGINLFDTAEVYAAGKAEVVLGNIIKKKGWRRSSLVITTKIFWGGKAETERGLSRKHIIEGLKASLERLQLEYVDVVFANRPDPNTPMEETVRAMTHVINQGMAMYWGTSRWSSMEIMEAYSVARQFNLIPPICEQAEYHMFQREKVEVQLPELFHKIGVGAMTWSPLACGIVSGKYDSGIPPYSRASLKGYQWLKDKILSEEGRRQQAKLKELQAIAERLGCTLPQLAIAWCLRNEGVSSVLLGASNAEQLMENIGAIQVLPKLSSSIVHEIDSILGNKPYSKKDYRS

[7] = target: Voltage-gated potassium channel subunit beta-2 (Rattus norvegicus) (UniProt P62483); assay: KvBeta positive modulators, primary screen, biochemical, NADPH fluorescence (AID 623;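 active means NADPH fluorescence slope more negative than the mean of all samples by about 3 SD, 99.7% confidence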;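 further: fluorescence intensity change per second fitted from 20 to 320 s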); conditions: Recombinant KvBeta, NADPH fluorescence decrease slope, 10 min; at 10 µM; stronger effect = lower value
[8] = target: Alpha-2C adrenergic receptor (Homo sapiens) (UniProt P18825); assay: modulators of alpha2C/GIRK thallium flux, primary screen, cell-based, HEK293 alpha2C/GIRK1/2 (AID 624;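 active means fluorescence slope after compound addition differing from the mean of all screened samples at 99.7% confidence, in either direction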;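 further: slope of fluorescence ratio to pre-addition baseline per second over 15 to 24 s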); conditions: thallium flux BTC fluorescence, at 10 µM, actives lie on both sides
Chain of Alpha-2C adrenergic receptor (Homo sapiens) (P18825 whole entry, looked up): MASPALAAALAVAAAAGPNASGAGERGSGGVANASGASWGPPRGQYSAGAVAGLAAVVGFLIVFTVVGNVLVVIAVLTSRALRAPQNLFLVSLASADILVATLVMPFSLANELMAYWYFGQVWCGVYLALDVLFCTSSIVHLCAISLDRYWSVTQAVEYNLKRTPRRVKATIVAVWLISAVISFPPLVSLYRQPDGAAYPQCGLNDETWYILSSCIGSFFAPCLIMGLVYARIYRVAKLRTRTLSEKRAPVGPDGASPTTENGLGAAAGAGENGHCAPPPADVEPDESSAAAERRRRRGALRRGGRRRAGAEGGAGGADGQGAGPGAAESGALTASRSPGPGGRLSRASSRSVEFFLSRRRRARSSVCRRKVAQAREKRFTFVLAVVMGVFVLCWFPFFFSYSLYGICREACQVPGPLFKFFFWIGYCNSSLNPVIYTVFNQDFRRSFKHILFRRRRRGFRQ

[9] = inhibitors of larval lipid processing in zebrafish, primary screen, whole organism, PED6 fluorescence, gall bladder and intestine (AID 686;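 active means a full or partial loss of lipid-probe fluorescence in the fish gall bladder, intestine or both, judged by eye; inactive means no fluorescence loss, or compound toxic to the fish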;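 further: larvae 5 to 7 days old with five fish per well; signal comes from phospholipase A2 cleavage of quenched PED6 carried via bile; overnight exposure to compound and PED6 before scoring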); conditions: Zebrafish larvae PED6 lipid processing, fluorescence scoring; screened at 20 µM (by protocol)
[10] = inhibitors of Chlamydomonas gravitaxis, primary screen, whole organism, Chlamydomonas reinhardtii, WT vs cilia-less mutant, absorbance, 96-well (AID 463189); conditions: OD600 absorbance, 2 days, at 10 µM, stronger effect = higher value;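 further: 0% = wild type cc124 cells in DMSO and 100% = ciliumless bld1 mutant cells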
[11] = inhibitors of Sendai virus-induced IRF3 signaling, primary screen, TLR/RLR signaling modifier project, cell-based, Sendai virus stimulus, luciferase, 10K MLSCN set (AID 602276;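 active means inhibition at or above 50% at 10 µM; inactive means inhibition below 50%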;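 further: firefly luciferase from ISG56 promoter only with Renilla not read in this screen; 0% = Sendai virus plus DMSO and 100% = medium plus DMSO without virus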); conditions: HEK293 RL24 IRF3 luciferase reporter, at 10 µM, stronger effect = higher value
[12] = inhibitors of poly I:C-induced TLR3 signaling, primary screen, cell-based, poly I:C stimulus, luciferase, 10K MLSCN set (AID 602277;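 active means inhibition of the reporter signal at or above 50%; inactive means inhibition below 50%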); conditions: HEK293-TLR3 RL24 IRF3 luciferase reporter, at 10 µM, stronger effect = higher value
[13] = target: Muscarinic acetylcholine receptor M4 (Homo sapiens) (UniProt P08173); assay: compounds altering M4/GIRK thallium flux, either direction, primary screen, M4 allosteric agonist project, cell-based, HEK293 M4/GIRK, BTC-AM (AID 625;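 active means fluorescence slope after compound addition differing from the mean of all tested samples at 99.7% confidence, mostly higher but some lower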;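 further: thallium influx through GIRK channels coupled to M4 in HEK293 cells with BTC-AM dye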); conditions: at 10 µM, actives lie on both sides
Chain of Muscarinic acetylcholine receptor M4 (Homo sapiens) (P08173 whole entry, looked up): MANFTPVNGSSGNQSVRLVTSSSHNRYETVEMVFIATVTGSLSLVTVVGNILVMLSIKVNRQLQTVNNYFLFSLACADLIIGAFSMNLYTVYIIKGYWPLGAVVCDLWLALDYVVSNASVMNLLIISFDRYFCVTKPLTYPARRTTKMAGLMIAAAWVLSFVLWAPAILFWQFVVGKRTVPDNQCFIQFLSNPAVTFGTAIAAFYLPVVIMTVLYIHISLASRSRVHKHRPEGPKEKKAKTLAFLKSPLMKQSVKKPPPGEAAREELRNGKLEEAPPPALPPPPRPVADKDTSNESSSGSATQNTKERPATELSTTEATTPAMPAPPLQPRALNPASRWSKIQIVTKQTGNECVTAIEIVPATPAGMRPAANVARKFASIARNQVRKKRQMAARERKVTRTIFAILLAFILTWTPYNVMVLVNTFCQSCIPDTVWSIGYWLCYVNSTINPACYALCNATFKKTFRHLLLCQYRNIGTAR

[14] = measured here: cell density z-score
[15] = measured here: nuclear c-Myc green intensity z-score
[16] = measured here: nuclear pErk red intensity z-score, stronger effect = higher value

Compound	cell count [1]	inhibition [1]	inhibition of aggregation [2]	nuclei count [2]	inhibition [3]	nuclei count [3]	z-score [4, 14]	z-score [4, 15]	z-score [4, 16]	inhibition [5]	fluorescence slope [6]	NADPH fluorescence slope [7]	slope [8]	outcome [9]	inhibition [10]	inhibition [11]	inhibition [12]	fluorescence slope [13]
O=C(O)CCc1cc(I)c(Oc2ccc(O)c(I)c2)c(I)c1	623	-9.5% (inactive)	-4.4% (inactive)	107%	-120% (inactive)	127%	1.17	-0.143	0.645	9.37% (inactive)	-0.522 (inactive)	-5.4e-05 (inactive)	0.00395 (inactive)	inactive	3.29% (inactive)	21.3% (inactive)	34.6% (inactive)	–
CN1C(C(=O)Nc2ccccn2)=C(O)c2ccccc2S1(=O)=O	593 and 424	-2.6% (inactive) and -16.7% (inactive)	-13.6% (inactive)	111%	-30.1% (inactive) and -244% (inactive)	112% and 218%	0.668 and -0.761	0.887 and -0.948	-0.364 and 0.452	11.3% (inactive) and 2.71% (inactive)	-0.457 (inactive) and -0.395 (inactive)	1.6e-05 (inactive) and -1.1e-05 (inactive)	0.00561 (inactive) and 0.00377 (inactive)	inactive	7.21% (inactive) and 26% (inactive) and -1.23% (inactive)	-0.169% (inactive)	-2.96% (inactive)	–
Cc1cccc(C)c1NC(=O)C1CCCCN1C (configuration not stated)	662	-8.2% (inactive)	-22% (inactive)	108%	-104% (inactive)	139%	1.2	-0.238	0.358	3.45% (inactive)	-0.488 (inactive)	-4.1e-05 (inactive)	0.00459 (inactive)	inactive	3.16% (inactive)	12.7% (inactive)	35.5% (inactive)	–
S=C(N=Nc1ccccc1)NNc1ccccc1	456	-24.6% (inactive)	15.4% (inactive)	97.4%	-51.9% (inactive)	122%	0.583	-0.233	0.888	-2.46% (inactive)	-0.552 (inactive)	-4.2e-05 (inactive)	0.0111 (inactive)	inactive	12.8% (inactive)	-11.4% (inactive)	-44.3% (inactive)	–
CC(=O)Nc1nnc(S(N)(=O)=O)s1	660	-4.8% (inactive)	-0.3% (inactive)	93.8%	-29.7% (inactive)	122%	-0.588	-1.08	0.272	13.3% (inactive)	-0.462 (inactive)	-6.7e-05 (inactive)	0.0054 (inactive)	active; no signal in intestine only	0.808% (inactive) and -5.65% (inactive)	-14.2% (inactive)	1.99% (inactive)	–
CC1(C)Cc2c(c(-c3ccccc3)nc(N3CCCC3)c2C(N)=O)CO1	496	-6% (inactive)	15.7% (inactive)	102%	-130% (inactive)	142%	-1.1	1.34	-0.38	-6.59% (inactive)	-0.473 (inactive)	-0.000128 (inactive)	0.0059 (inactive)	inactive; toxic	-0.193% (inactive)	16.5% (inactive)	21.4% (inactive)	0.00451 (inactive)
COc1cc([C@@H]2[C@H]3CN(C)CC=C3C(C#N)=C(N)C2(C#N)C#N)cc2c1OCO2	394	-2.2% (inactive)	31.8% (inactive)	111%	-39.2% (inactive)	109%	0.739	-0.834	0.31	57.9% (inactive)	-0.309 (inactive)	9.9e-07 (inactive)	0.00454 (inactive)	inactive	38% (inactive)	4.57% (inactive)	19.8% (inactive)	–
CC(C)CNC(=O)c1c(N)n(/N=C/c2ccccn2)c2nc3ccccc3nc12	533	-2.3% (inactive)	-1.4% (inactive)	105%	-33.4% (inactive)	129%	1.46	-0.805	-0.75	4.37% (inactive)	-0.43 (inactive)	-3.5e-05 (inactive)	0.00506 (inactive)	inactive	31.2% (inactive)	-0.468% (inactive)	-13.1% (inactive)	0.0059 (inactive)
CNCCCC12CCC(c3ccccc31)c1ccccc12	541	-4.8% (inactive)	19.8% (inactive)	83.4%	-80.6% (inactive)	114%	-1.24	0.435	1.73	3.45% (inactive)	-0.501 (inactive)	-9.7e-05 (inactive)	0.00463 (inactive)	inactive	6.33% (inactive) and 2.26% (inactive)	-23.6% (inactive)	55.4% (active)	–
CCCCCCCCCCCCCCCC(O)C(N)CO (configuration not stated)	586	0.2% (inactive)	-17.4% (inactive)	104%	-75.6% (inactive)	122%	0.584	2.76	2.96	25.1% (inactive)	-0.485 (inactive)	-6.4e-05 (inactive)	0.00528 (inactive)	inactive; toxic	61% (active)	18.8% (inactive)	4.1% (inactive)	–
